HEK293 tox = qHTS of GLP-1 Receptor Inverse Agonists: Cytotox Screen | AID 624418, 2012 | 0.13% of 410,000 active | HEK293 cAMP-luciferase reporter cells, luminescence, 24 h | Potency, µM (highest dose often 38.3 µM), most hits filed as inhibitors;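 further: loss of luciferase light is scored as toxicity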
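1536-well qHTS counterscreen of the MLSMR; 200 cells/uL, 12 h pre-incubation, 23 nL cpd, 24 h at 37 deg C 5% CO2, luciferase detection reagent, 12 min RT, luminescence. Inhibition = undesired.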
GLP1R ag = qHTS of GLP-1 Receptor Agonists; Glucagon-like peptide 1 receptor (Homo sapiens), P43220; Potency, µM (top dose mostly 45.6 µM), most hits filed as activators; AID 624172, 2012; HEK293 GLP-1R CRE-luciferase, luminescence, 4-6 h; cells express a hypersensitive GLP-1R form; 0.007% of 380,000 active
Target sequence (P43220 whole entry, looked up): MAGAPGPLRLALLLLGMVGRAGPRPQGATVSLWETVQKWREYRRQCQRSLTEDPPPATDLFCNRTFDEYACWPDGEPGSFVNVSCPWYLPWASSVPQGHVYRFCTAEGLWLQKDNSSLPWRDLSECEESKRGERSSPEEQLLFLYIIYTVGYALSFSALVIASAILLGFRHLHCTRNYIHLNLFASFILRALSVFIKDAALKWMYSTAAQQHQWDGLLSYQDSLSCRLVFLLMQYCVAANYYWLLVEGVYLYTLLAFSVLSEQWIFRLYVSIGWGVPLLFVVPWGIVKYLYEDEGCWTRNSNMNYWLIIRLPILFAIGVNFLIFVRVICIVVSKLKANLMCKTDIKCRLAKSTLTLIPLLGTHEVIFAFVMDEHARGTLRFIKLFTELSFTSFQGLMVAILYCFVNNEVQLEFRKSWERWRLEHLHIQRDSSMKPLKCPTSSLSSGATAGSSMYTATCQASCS
GLP1R inv ag = qHTS of GLP-1 Receptor Inverse Agonists (Inhibition Mode). HEK293 GLP-1R CRE-luciferase, luminescence, 24 h; GLP-1R form is constitutively active. Potency, µM (doses to about 38.3 µM), usual class: inhibitors. 1.6% of 410,000 active. AID 624417, 2012; further: nearly all actives have a fitted effect of over 55% in size
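Using stably transfected HEK293 (constitutively active GLP-1R, cAMP-luciferase reporter), compounds were incubated 24 hr and luciferase measured by luminescence.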
Hits are given with their value. In the library only some 1.7% were active in any assay of this set; here they are far more common. The call rests on the fitted dose curve; in most records, active means well fitted curve in the direction sought with a large enough effect; inconclusive means small, poorly fitted or top-dose-only effect, or another doubt; inactive means no such curve, though single readings can be large; an effect the other way counts as inactive or inconclusive.

How did CCOc1ccc(NC(=O)N2CC(C)OC(C)C2)cc1 (stereo not given) do in these assays?
HEK293 tox: inactive; GLP1R ag: inactive; GLP1R inv ag: inactive

How did CCOC(=O)c1ccccc1NC(=O)Cc1ccc(OC)c(S(=O)(=O)N2CCOCC2)c1 do in these assays?
HEK293 tox: inactive; GLP1R ag: inactive; GLP1R inv ag: inactive

How did CCOC(=O)C1=C(CN2CCN(c3cc(C)ccc3C)CC2)NC(=O)NC1c1ccccc1 (stereo not given) do in these assays?
HEK293 tox: inactive; GLP1R ag: inactive; GLP1R inv ag: 8.9µM

Results for O=C1OC(c2ccccc2)(c2ccccc2)c2ccccc21 ?
HEK293 tox: inactive; GLP1R ag: inactive; GLP1R inv ag: 7.9µM

How did COc1ccc(NC(=O)Cn2c(C)c3cnn(-c4ccccc4)c(=O)c3c2C)c(OC)c1 do in these assays?
HEK293 tox: inactive; GLP1R inv ag: inactive

How did CCc1ccc(C(=O)C(C)CN2CCCCC2)cc1 (stereo not given) do in these assays?
GLP1R ag: inactive

What do the screens show for `O=C(NC1CC2CCCC(C1)N2C(=O)Nc1cccc(F)c1)C1CC1` (stereo not given)?
HEK293 tox: inactive; GLP1R ag: inactive; GLP1R inv ag: inactive

How did O=C(CS)Nc1ccccc1 do in these assays?
GLP1R ag: inactive

What do the screens show for `CC(C)CCn1nnnc1CN1CCN(c2ccc(F)cc2)CC1`?
HEK293 tox: inactive; GLP1R ag: inactive; GLP1R inv ag: inactive

How did O=C(CSc1nnc(COc2ccc(Cl)cc2)o1)N1c2ccccc2CCc2ccccc21 do in these assays?
HEK293 tox: inconclusive; GLP1R ag: inactive; GLP1R inv ag: 3.55µM

How did CCOC(=O)c1ccc(NC(=O)CCc2c(C)nc3c(-c4ccc(F)cc4)c(C)nn3c2C)cc1 do in these assays?
HEK293 tox: inactive; GLP1R ag: inactive; GLP1R inv ag: inactive

Results for CCSc1ncc(Cl)c(C(=O)N(Cc2ccccc2)Cc2ccco2)n1 ?
HEK293 tox: inactive; GLP1R inv ag: 10µM

Results for Cc1cc(-c2ccc(C(C)C)c(S(=O)(=O)NCc3ccco3)c2)on1 ?
HEK293 tox: inactive; GLP1R ag: inactive; GLP1R inv ag: inconclusive

How did NCc1ccccc1CS(=O)(=O)N1CCOCC1 do in these assays?
HEK293 tox: inactive; GLP1R ag: inactive; GLP1R inv ag: inactive

What do the screens show for `CCN(C(=O)CSc1nc2ccccc2n1CC(=O)Nc1ccc(F)cc1F)c1ccccc1`?
HEK293 tox: inactive; GLP1R inv ag: inactive

What do the screens show for `COc1ccccc1NS(=O)(=O)c1cc(NC(=O)CCC(=O)c2cccs2)ccc1Cl`?
HEK293 tox: inactive; GLP1R ag: inactive; GLP1R inv ag: inconclusive

Results for O=c1c2cc3c(cc2n(Cc2cccc(F)c2)c(=O)n1Cc1nc(-c2ccccc2)no1)OCO3 ?
HEK293 tox: inactive; GLP1R inv ag: inactive

Results for COC(=O)C(=Cc1ccccc1[N+](=O)[O-])C(=O)OC ?
HEK293 tox: inconclusive; GLP1R ag: inactive; GLP1R inv ag: 10µM

How did CCOCCCNC(=O)C(c1ccc(C)cc1)N(Cc1ccc2c(c1)OCO2)C(=O)c1ccc(NC(C)=O)cc1 (stereo not given) do in these assays?
HEK293 tox: inactive; GLP1R inv ag: inactive

Results for CCOc1ccc(OCCCC(=O)N(C)CC(=O)Nc2ccccc2Br)cc1 ?
HEK293 tox: inactive; GLP1R ag: inactive; GLP1R inv ag: inactive

Results for O=C(Nc1ccc2c(c1)OCCO2)c1ccc(Cl)c(Cl)c1 ?
HEK293 tox: inactive; GLP1R ag: inactive; GLP1R inv ag: inactive

What do the screens show for `CC(=O)O[C@H]1C[C@@H]2CC[C@@H]3[C@H](CC[C@]4(C)[C@H](OC(C)=O)[C@@H](N5CC[N+](C)(C)CC5)C[C@@H]34)[C@@]2(C)C[C@@H]1N1CC[N+](C)(C)CC1`?
GLP1R ag: inactive

How did COc1ccc2[nH]c3c(c2c1)CCN1C(=O)N([C@@H](C)C(=O)NCc2ccco2)C(=O)[C@]31C do in these assays?
HEK293 tox: inactive; GLP1R ag: inactive; GLP1R inv ag: inactive

Results for Cc1ccc(CN(C)C(=O)CN2C(=O)NC3(CCCc4ccccc43)C2=O)c(C)c1 (stereo not given) ?
HEK293 tox: inactive; GLP1R ag: inactive; GLP1R inv ag: 3.2µM

Results for Cc1ccc(NC(=O)N2C3CCCC2CC(NC(=O)C2CC2)C3)cc1 (stereo not given) ?
HEK293 tox: inactive; GLP1R ag: inactive; GLP1R inv ag: inactive

How did CCOC(=O)N(C)c1c(CC)nc2c(OCc3ccc(Cl)cc3)cccn12 do in these assays?
HEK293 tox: inactive; GLP1R ag: inactive; GLP1R inv ag: inconclusive

How did CN1C[C@@H]2C(c3ccccc3)C3(c4ccc(C#N)cc4)CC2(C3)[C@H]1c1ccccc1 (stereo not given in full) do in these assays?
HEK293 tox: inactive; GLP1R ag: inactive; GLP1R inv ag: inactive

Results for O=C(/C=C/c1cccc2ccccc12)c1ccncc1 ?
HEK293 tox: inconclusive; GLP1R ag: inactive; GLP1R inv ag: 8.9µM

What do the screens show for `Cc1ccc(C)c2[nH]c(=O)c(C(c3nnnn3Cc3ccco3)N3CCc4ccccc4C3)cc12` (stereo not given)?
HEK293 tox: inactive; GLP1R ag: inactive; GLP1R inv ag: 10µM

Results for Cc1cccc(-n2ncc3c(N4CCN(c5ccccc5)CC4)ncnc32)c1 ?
HEK293 tox: inactive; GLP1R inv ag: inactive

Results for CC(C)(C)NC(=O)c1ccc2c(c1)C1C3CCC(C3)C1C(c1ccccc1)N2 (stereo not given) ?
HEK293 tox: inactive; GLP1R ag: inactive; GLP1R inv ag: 2.8µM

How did CCCCn1cnc2c(SCc3ccccc3)nc(N)nc21 do in these assays?
HEK293 tox: inactive; GLP1R ag: inactive; GLP1R inv ag: inactive

Results for O=C(Nc1cc(C(F)(F)F)ccc1Cl)C(Sc1ccccn1)c1ccccc1 (stereo not given) ?
HEK293 tox: inactive; GLP1R ag: inactive; GLP1R inv ag: 8.9µM

What do the screens show for `CC1CCN(CCCCOc2ccc([N+](=O)[O-])cc2)CC1`?
HEK293 tox: inactive; GLP1R ag: inactive; GLP1R inv ag: inactive

What do the screens show for `CC(C)n1cc(/C=N/Nc2ccc(C(=O)O)cc2)c2ccccc21`?
HEK293 tox: inactive; GLP1R ag: inactive; GLP1R inv ag: inactive

What do the screens show for `O=C(NCCC1=CCCCC1)C1COc2ccccc2O1` (stereo not given)?
HEK293 tox: inactive; GLP1R ag: inactive; GLP1R inv ag: 8.9µM

What do the screens show for `O=C(NCc1ccccc1CN1CCCC1)C1CCN(S(=O)(=O)c2ccc(F)c(F)c2)CC1`?
HEK293 tox: inactive; GLP1R ag: inactive; GLP1R inv ag: inconclusive

Results for CC12CC(NC(=O)N1c1cccc(C(=O)Nc3ncn[nH]3)c1)c1ccccc1O2 (stereo not given) ?
HEK293 tox: inactive; GLP1R ag: inactive; GLP1R inv ag: inactive

Results for Cc1ccc(C)c(S(=O)(=O)NCc2ccc(C(=O)N3CCN(C)CC3)cc2)c1 ?
HEK293 tox: inactive; GLP1R ag: inactive; GLP1R inv ag: inactive

What do the screens show for `CC(C)CCn1nnnc1CN1CCN(C(c2ccccc2)c2ccccc2)CC1`?
HEK293 tox: inactive; GLP1R ag: inactive; GLP1R inv ag: 13µM
